According to PubChem BioAssay AID624330 (Southern Research Specialized Biocontainment Screening …, 2012):
Among all 340,000 compounds or so, about 2,100 (0.62%) were called active.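 Rule for the calls: active = first-screen hits whose inhibition reached a set limit at any dose in the follow-up dose series; inconclusive = inhibition above the set first-screen limit but never retested; inactive = the rest.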 These entries were drawn from the full list. Entries with a potency or affinity are not part of this list.

target: Rac GTPase-activating protein 1 (Homo sapiens) (UniProt Q9H0H5); test: MgcRacGAP GTPase-activating activity inhibitors, confirmation, biochemical, ADP Hunter fluorescence, primary and confirmatory (AID 624330); conditions: MgcRacGAP-stimulated Rac1 GTP hydrolysis, at 30 µM, hits give high values, GST-tagged Rac1 F28L mutant substrate;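 note: fluorescence reports GDP produced by GAP-driven GTP hydrolysis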
Sequence (Q9H0H5 whole entry, looked up): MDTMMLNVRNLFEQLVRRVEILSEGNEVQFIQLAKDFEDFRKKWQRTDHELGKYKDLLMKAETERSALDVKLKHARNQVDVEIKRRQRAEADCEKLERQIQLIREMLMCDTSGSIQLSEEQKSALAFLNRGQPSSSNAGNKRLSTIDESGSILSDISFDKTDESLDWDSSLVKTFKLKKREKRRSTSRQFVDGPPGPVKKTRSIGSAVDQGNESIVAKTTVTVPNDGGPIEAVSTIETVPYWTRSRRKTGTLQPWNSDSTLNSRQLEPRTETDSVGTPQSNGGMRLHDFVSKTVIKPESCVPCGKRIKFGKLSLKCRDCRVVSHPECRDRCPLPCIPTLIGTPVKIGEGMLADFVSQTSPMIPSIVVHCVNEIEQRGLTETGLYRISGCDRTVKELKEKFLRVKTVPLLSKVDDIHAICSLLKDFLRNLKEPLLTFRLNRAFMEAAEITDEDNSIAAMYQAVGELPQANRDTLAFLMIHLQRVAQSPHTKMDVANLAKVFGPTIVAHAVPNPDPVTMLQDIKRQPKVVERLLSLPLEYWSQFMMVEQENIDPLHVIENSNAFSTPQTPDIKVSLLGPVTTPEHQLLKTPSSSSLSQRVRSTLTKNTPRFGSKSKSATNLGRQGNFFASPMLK

inhibition, inactive:
COc1cc(OC)c(C(=O)NCCCn2ccnc2)cc1OC 3.26%, O=C(Nc1cccnc1)c1ccco1 -3.68%, CC(=O)N(C)c1ccc(NC(=O)Cc2cccs2)cc1 -7.79%, COC(=O)Cn1c2c(c3cc(C)ccc31)CCCC2NC(C)c1ccccc1 (stereo not given) 12.5%, Cc1ccc2nc(N3C(=O)C(O)=C(C(=O)c4ccc(C)o4)C3c3ccco3)sc2c1 (stereo not given) 14.4%, CCOc1ccc2nc(N3C(=O)C(O)=C(C(=O)c4ccco4)C3c3ccco3)sc2c1 (stereo not given) 10.3%, CCN1CCN(C(c2cccnc2)c2c(NC(=O)c3ccco3)sc(C)c2C)CC1 (stereo not given) 3.07%, O=[N+]([O-])c1ccc(O)c(CNCc2ccccc2)c1 5.59%, Oc1ccc(N=Cc2ccc(OCc3ccccc3)cc2)cc1 9.78%, CC1CCCC(C)N1/N=C/c1ccc(O)cc1 (stereo not given) 21.4%, Oc1ccc(C=NC2CCCCC2)cc1 -1.9%, Oc1c(C=Nc2ccccc2)sc2ccccc12 6.75%, Cc1ccc(C(C(=O)NC2CCCCC2)N(Cc2ccco2)C(=O)Cc2c[nH]c3ccccc23)o1 (stereo not given) 9.31%, COc1cc(OC)cc(C(=O)NCCCN2CCOCC2)c1 5.65%, CCc1c(C)nc(SCC(=O)N2CCCCC2)[nH]c1=O 0.74%, O=C1c2ccccc2C(=O)N1CCCCSc1nnc(-c2ccc(OC(F)F)cc2)o1 -1.82%, CC(CNC(=O)Cn1ccc(N)nc1=O)c1ccccc1 (stereo not given) -5.59%, COc1cc(/C=C2\C(=N)N3N=C(S(C)(=O)=O)SC3=NC2=O)ccc1OS(=O)(=O)c1ccc(C)cc1 23.8%, CSc1ccc(/C=C2\C(=N)N3N=C(CC(=O)N4CCOCC4)SC3=NC2=O)cc1 -13.1%, CCN(CC)c1ccc(/C=C2\C(=N)N3N=C(CC(=O)N4CCOCC4)SC3=NC2=O)cc1 5.98%, Cc1ccc(/C=C2/C(=N)N3N=C(CC(=O)N4CCCC4)SC3=NC2=O)cc1 1.49%, COc1cc(/C=C2/C(=N)N3N=C(CC(=O)N4CCOCC4)SC3=NC2=O)ccc1OCc1ccccc1 11.5%, Cc1ccc(/C=C2\C(=N)N3N=C(CC(=O)N4CCCCC4)SC3=NC2=O)cc1 7.03%, COc1cc(/C=C2/C(=N)N3C(=NC2=O)SN=C3S(C)(=O)=O)ccc1OS(=O)(=O)c1ccc(C)cc1 11.8%, COc1ccc(/C=C2\C(=N)N3N=C(CC(=O)N4CCOCC4)SC3=NC2=O)cc1 5.52%, CCCc1nc(NC(=O)c2ccccc2)nc(NC(=O)c2ccccc2)n1 3.82%, Cc1nc(-c2ccccc2)cc(-c2ccccc2)n1 12.4%, CN1CCN(/N=C/c2ccc(Cl)c(Cl)c2)CC1 -7.71%, Cc1ccc(-c2nc3sc4c(c3c(=O)n2N)CC(C)(C)OC4)cc1 3.06%, CCO[C@H]1OC(C(=O)NC2CC2)=C[C@@H](c2ccc3c(c2)OCO3)[C@@H]1CCCO 6.42%, CCCCc1ccc(/C=C2\C(=O)ON=C2c2ccccc2)s1 2.22%, CSc1nc2sc3c(c2c(=O)n1C)CCC3 15.1%, O=C(O)c1ccccc1C(=O)Nc1ccc(Nc2ccc([N+](=O)[O-])cc2[N+](=O)[O-])cc1 15.6%, COc1ccccc1N1C(=O)C2C3CC(c4ccccc4)C(C3)C2C1=O (stereo not given) 7.95%, O=C(O)CCNS(=O)(=O)c1ccc2c(c1)OCCCO2 9.26%, Cc1ccc(Cl)c(NC(=O)CN2C(=O)C(C)N(c3ccc(F)cc3)C2=O)c1Cl (stereo not given) 15.2%, Cc1ccc(N2CC(C(=O)Nc3ccc4c(c3)OCCO4)CC2=O)cc1C (stereo not given) 10.2%, Cc1ccc(N2CC(C(=O)Nc3ccc(N4CCOCC4)cc3)CC2=O)cc1C (stereo not given) 1.23%, CC1CCc2sc(C(=O)NC3CCN(Cc4ccccc4)CC3)cc2C1 (stereo not given) 3.25%, N#Cc1c(Nc2ccccc2)sc(C(=O)c2ccccc2)c1N -10.7%, Cc1nsc(Nc2ccccc2)c1C#N 4.71%, Cc1nsc(Nc2ccc([N+](=O)[O-])cc2)c1C#N 2.18%, CSc1nsc(/C=C/Nc2ccc(Cl)cc2)c1C#N 6.16%, Cn1ncc2c(Nc3cc(Cl)cc(Cl)c3)ncnc21 11.1%, CN(CC(=O)Nc1ccccc1Cl)C(=O)COC(=O)c1ccccc1[N+](=O)[O-] 11.2%, Cc1cccc(CCN2CCN=C2Nc2ccccc2)c1 10.2%, CCNS(=O)(=O)c1ccc(NC(=O)c2cccnc2)cc1 -7.35%, COc1cc(/C=N/NC(=O)C2CCN(CC(O)COCc3ccccc3)CC2)cc(OC)c1OC (stereo not given) -0.29%, COc1ccc(/C=N/NC(=O)c2ccc(=O)n(C)c2)cc1OC 11.2%, Cn1cc(C(=O)N/N=C/c2cccc(O)c2)ccc1=O 7.64%, COc1ccc(/C=N/NC(=O)c2cc(C3CC3)[nH]n2)cc1OC 7.5%, CCOc1cc(/C=N/NC(=O)C2CCCC2)ccc1OC(C)C 7.91%, CCOc1cccc(/C=N/NC(=O)c2cc(C3CC3)[nH]n2)c1O 9.09%, CCOc1ccc(/C=N/NC(=O)C2CC2)cc1OC 4.39%, C=CCOc1ccc(/C=N/NC(=O)C2CCCC2)cc1OCC 7.59%, COc1cc(/C=N/NC(=O)c2ccc(NC(=O)C3CC3)cc2)ccc1OC(C)=O 7.67%, COc1cc(/C=N/NC(=O)c2ccc(NC(=O)C3CCCCC3)cc2)ccc1O 8.05%, CCn1cc(/C=C(\NC(=O)c2ccccc2)C(=O)NCCCN2CCOCC2)c2ccccc21 13%, COc1ccc(/[N+]([O-])=C/c2ccco2)cc1 9.73%, CC(C)CNC(=O)NC(=O)COC(=O)c1cc(F)cc(F)c1 2.44%
